Screens (PubChem BioAssay)
Rows were chosen to be rich in hits. Some 2.7% of all compounds tested hit in one or more screens of this group.
rTrxR1 inhibitor = blocks rat thioredoxin reductase 1; O89049; Potency, µM (doses to about 114 µM), inactives show at the highest dose activity change, negative = inhibition, most hits filed as inhibitors; recombinant rTrxR1, NADPH fluorescence consumption, selenite substrate; AID 588453; 390,000 compounds, 1% hits; further: on the % scale 0 is the no-effect control and ±100 the full control effect; nearly all actives have a fitted effect of over 65% in size
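Rat TrxR1 (90 nM in the dispensed reagent) was pre-reduced with 400 uM NADPH for 5 min at room temperature, then incubated with compound for 15 min. After 400 uM selenite was added, NADPH fluorescence (Ex 340/Em 450 nm) was followed for 8 min.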
GLP-1R inv ag = inverse agonists of human GLP-1 receptor | P43220 | HEK293 GLP-1R CRE-luciferase, luminescence, 24 h; GLP-1R form is constitutively active | Potency, µM (highest dose often 38.3 µM), inactives show at the highest dose activity change, negative = inhibition, hits mostly inhibitors | 410,000 compounds, 1.6% hits; further: on the % scale 0 is the no-effect control and ±100 the full control effect; nearly all actives have a fitted effect of over 55% in size
Target sequence (P43220 whole entry, looked up): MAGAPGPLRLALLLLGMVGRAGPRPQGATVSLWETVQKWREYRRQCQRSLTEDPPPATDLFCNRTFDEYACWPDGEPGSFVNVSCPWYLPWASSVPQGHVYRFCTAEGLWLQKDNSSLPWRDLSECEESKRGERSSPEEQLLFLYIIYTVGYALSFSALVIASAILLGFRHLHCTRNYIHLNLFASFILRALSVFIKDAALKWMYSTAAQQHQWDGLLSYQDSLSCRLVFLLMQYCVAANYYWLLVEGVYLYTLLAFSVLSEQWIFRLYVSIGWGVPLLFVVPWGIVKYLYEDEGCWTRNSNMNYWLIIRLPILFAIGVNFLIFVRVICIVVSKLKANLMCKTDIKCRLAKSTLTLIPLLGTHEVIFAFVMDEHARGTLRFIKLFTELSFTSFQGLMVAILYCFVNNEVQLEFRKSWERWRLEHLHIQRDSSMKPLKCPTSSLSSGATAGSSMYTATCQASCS
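Readout was luciferase luminescence, measured 12 min after detection reagent at room temperature. Beforehand, GLP-1R reporter HEK293 cells had sat 12 h, then received compounds for 24 hr at 37 deg C.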
GLP1R cytotox = cytotoxicity counter-screen for GLP-1 receptor inverse agonists; HEK293 cAMP-luciferase reporter cells, luminescence, 24 h; Potency, µM (doses to about 38.3 µM), for inactives: top-dose activity change, negative = inhibition, actives largely listed as inhibitors; 410,000 compounds, 0.13% hits; AID 624418;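 further: loss of luciferase light is scored as toxicity; on the % scale 0 is the no-effect control and ±100 the full control effect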
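Seeding density was 200 cells/uL; after overnight-length (12 h) culture, 23 nL compounds went on for 24 h at 37 °C. Readout used a luciferase detection reagent, luminescence taken after 12 min at room temperature.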
IDH1 R132H inh = blocks human mutant IDH1 R132H enzyme. O75874. IDH1-R132H enzyme, NADPH consumption, diaphorase/resazurin fluorescence. Potency, µM (doses to about 76.6 µM), inactives show at the top dose activity change, negative = inhibition, hits mostly inhibitors. 390,000 compounds, 0.093% hits; further: on the % scale 0 is the no-effect control and ±100 the full control effect; nearly all actives have a fitted effect of over 65% in size
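IDH1-R132H (0.5 ug/mL dispensed) in pH 7.5 Tris buffer was preincubated 30 min with compound, then given a substrate mix of 0.016 mM NADPH and 2 mM alpha-KG for 80 min at room temperature; remaining NADPH was read by diaphorase/resazurin fluorescence.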
GLP1R ag = activates the human GLP-1 receptor; 380,000 compounds, 0.007% hits; HEK293 GLP-1R CRE-luciferase, luminescence, 4-6 h; cells express a hypersensitive GLP-1R form; Potency, µM (highest dose often 45.6 µM), for inactives: at the highest dose activation, most hits filed as activators; P43220; AID 624172; further: % of control where 0% means no effect
TrxR1 substrate = is turned over as a substrate by rat TrxR1; Potency, µM (highest dose often 114 µM), inactives show top-dose activity change, negative = substrate turnover; 390,000 compounds, 0.01% hits; purified TrxR1 substrate turnover, NADPH consumption readout; further: on the % scale 0 is the no-effect control and ±100 the full control effect; nearly all actives have a fitted effect of over 50% in size
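Rat TrxR1, dispensed at 90 nM, was prereduced with 400 uM NADPH (final) for 5 min at ~22 deg C, then incubated with compound 15 min before 400 uM selenite. A first-read NADPH fluorescence drop versus no-compound background flagged substrates.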
* marks the source's active call; other numbers are inactive results; i = inactive; ? = inconclusive; . = not tested or not shown; [ ] = remark or other dose. The call rests on the fitted dose curve; in most records, active means well fitted curve in the direction sought with a large enough effect; inconclusive means small, poorly fitted or top-dose-only effect, or another doubt; inactive means no such curve, though single readings can be large; an effect the other way counts as inactive or inconclusive. Potency means the concentration at half of the fitted maximal effect.

SMILES	rTrxR1 inhibitor	GLP-1R inv ag	GLP1R cytotox	IDH1 R132H inh	GLP1R ag	TrxR1 substrate
Cc1cccc(C)c1OCC(O)CN1CCc2ccccc2C1 (configuration not stated)	9%[57.1 µM]	10µM*	1%	5%	2%	8%[57.1 µM]
Cc1ccccc1C(=O)NC1(C(F)(F)F)C(=O)Nc2c1c(=O)[nH]c(=O)n2CCc1ccccc1 (configuration not stated)	23%[57.1 µM]	23%	21%	10%	.	-2%[57.1 µM]
Cc1cc(S(=O)(=O)NCc2ccc(N3CCN(C)CC3)cc2)c(C)s1	25%[57.1 µM]	2.2µM*	16%	6%	0%	-15%[57.1 µM]
COc1ccc(Cl)cc1NS(=O)(=O)c1cc(-c2cc(C)no2)ccc1C	2%[57.1 µM]	?	-34%	22%	.	-6%[57.1 µM]
CC(C)(C)n1ncc2c(=O)n(Cc3ccc(F)cc3Cl)cnc21	2%	.	.	.	.	1%
O=c1[nH][nH]c2c(N=Cc3ccccc3O)ccc(F)c12	3.2µM*	5%	-21%	13%	-5%	6%
CCOC(=O)c1sc(NC(=O)c2cc3nc(-c4ccccc4)cc(C(F)(F)F)n3n2)c(C(=O)OCC)c1C	20%	17%	3%	-10%	.	17%[11.4 µM]
COc1ccc(N2CCN(CC(O)COc3ccc(C(C)C)c(C)c3)CC2)cc1 (configuration not stated)	1%	13µM*	?	-6%	.	-2%
CCC(=O)Nc1ccccc1-c1nc2ccccc2n(CC(=O)c2ccc(Br)cc2)c1=O	11%	-10%	3%	-2%	.	3%
COc1ccc(C(=O)CSc2nc(-c3ccccn3)nc(C)c2Cl)cc1	10%[57.1 µM]	?	11µM*	5%	2%	14%[57.1 µM]
Cc1ccc(C(c2c(O)nc3n(c2=O)CCS3)c2c(O)nc3n(c2=O)CCS3)cc1	2.8µM*	-3%	-3%	0%	-1%	13%[57.1 µM]
O=C(/C=C/c1ccccc1)N(Cc1cccc(Cl)c1)C1CCS(=O)(=O)C1 (configuration not stated)	23%[11.4 µM]	?	-62%	7%	14%	-20%[11.4 µM]
COc1ccccc1C(=O)Nc1ccc(C(=O)OCc2cc(=O)n3c4c(sc3n2)CCCC4)cc1	13%[57.1 µM]	15%	0%	-15%	.	-1%[57.1 µM]
Fc1ccc(-c2csc3ncnc(N4CCN(c5ccccc5)CC4)c23)cc1	19%	13µM*	2%	-9%	13%	-1%
COc1cccc(N2CCN(C(=O)CCCn3c(=O)[nH]c4ccc(Br)cc4c3=O)CC2)c1	18%	?	-26%	0%	-3%	-3%
COc1ccc(OCC(O)Cn2c(=N)n(Cc3ccccc3)c3ccccc32)cc1 (configuration not stated)	27%[57.1 µM]	?	7.9µM*	0%	-20%	12%[57.1 µM]
C1=CC2c3ccccc3NC(c3ccncc3)C2C1 (configuration not stated)	7.9µM*	10%	-10%	-2%	0%	-2%
O=C(N/N=C/c1ccncc1)c1sc2ccccc2c1Cl	-2%	5%	-11%	7%	-3%	14%
O=S(=O)(/C=C/C=C/S(=O)(=O)c1ccccc1)c1ccccc1	2µM*	-75%	0.63µM*	-2%	-34%	12%[57.1 µM]
C/C(Nc1ccc(Cl)c(Cl)c1)=C1/CCOC1=O	.	?	14%	16%	0%	.
C/C(=N\NC(=O)Cc1cccn1C)c1ccco1	?	18%	0%	0%	14%	-3%
CC[C@]1(c2ccccc2)C(=O)N(C(=O)OC)N1C(=O)OC	?	14%	8%	-3%	-1%	3%
O=C(Nc1cc2ccc(O)cc2oc1=O)c1ccc(F)cc1	5%[57.1 µM]	22%	1%	-13%	.	-6%[57.1 µM]
O=C(c1ccc(Br)o1)N1CCC(c2nc3ccccc3[nH]2)CC1	45µM*	7%	1%	10%	-1%	-3%
COc1cc2c(cc1OC)CN(CCC(=O)c1ccc(Br)cc1)CC2	0.28µM*	-12%	-9%	-2%	12%	-3%[57.1 µM]
SMILES	rTrxR1 inhibitor	GLP-1R inv ag	GLP1R cytotox	IDH1 R132H inh	GLP1R ag	TrxR1 substrate
C[C@@H]1C(SC2Cn3cnc[n+]3C2)=C(C(=O)[O-])N2C(=O)[C@H]([C@@H](C)O)[C@@H]12 (some centres not stated)	.	.	.	.	-1%	.
CCOC(=O)C1=C(C)N(CC)C(=S)NC1c1ccc(Cl)cc1 (configuration not stated)	3%	10µM*	?	4%	2%	2%
CCCC(c1nnnn1Cc1ccc(OC)cc1)N1CCN(c2ccccc2OC)CC1 (configuration not stated)	19%[57.1 µM]	10µM*	0%	8%	16%	8%[57.1 µM]
Cc1cccc(C)c1OCC(=O)N1CC2(C)CC1CC(C)(C)C2 (configuration not stated)	-14%	?	-12%	4%	6%	-9%
COc1ccc(O)c(-c2c(-c3ccc(Cl)cc3)n[nH]c2C)c1	-6%	10µM*	13%	4%	4%	-8%
Cc1ccc(CCNC(=O)CS(=O)Cc2nc(-c3ccccc3C)oc2C)cc1 (configuration not stated)	-4%	?	4%	0%	.	-8%
Cc1cccc(NC(=S)N/N=C/c2cccc(O)c2)c1C	-20%	7.9µM*	?	0%	4%	-10%
CCCNC(=O)C(Cc1ccccc1C)NC(=O)c1ccc(C#N)cc1 (configuration not stated)	18%	20%	2.5µM*	10%	5%	-3%[57.1 µM]
Cc1c(Cl)cccc1NC(=O)CSc1ncccc1C(=O)Oc1ccccc1Cl	2%[57.1 µM]	6%	14%	-10%	.	1%[57.1 µM]
Cc1ccc(C(=O)c2cn(Cc3cccc(C)c3)c3nc(C)ccc3c2=O)cc1	12%	?	4%	-8%	0%	-8%
CC(C)(C)NC(=O)C(c1ccccc1)n1c(=O)c(-c2cc3ccccc3[nH]2)nc2ccccc21 (configuration not stated)	.	?	i	.	.	.
O=C(CN1C(=O)c2ccccc2C1=O)N1CCCCC1	7%	37%	6%	2%	-10%	0%
C=Cc1ccc(Cn2c(=O)n(-c3ccc(C)cc3)c(=O)c3c2c2cc(OC)ccc2n3C)cc1	18%	5%	-4%	13%	1%	7%
C#Cc1ccc(C(=O)Nc2ccc(N3CCC(C)CC3)c(C(N)=O)c2)cc1	10%	8.9µM*	-13%	-11%	9%	-1%
CCOC(=O)Nc1ccc2c(c1)N(C(=O)CCN1CCOCC1)c1ccccc1S2	16%	66%	5%	5%	27%	-2%
COc1ccc(S(=O)(=O)N2CN(Cc3ccco3)c3nc4ccccc4nc32)cc1	35µM*	0%	0%	15%	11%	22%
Cn1c(-c2ccccc2O)cc2ccccc21	11%[57.1 µM]	10µM*	-9%	2%	1%	12%[57.1 µM]
C=C[C@]1(C)C[C@@H](OC(=O)CO)[C@]2(C)C(C)CC[C@]3(CCC(=O)[C@H]32)[C@@H](C)[C@@H]1O (some centres not stated)	.	.	.	.	0%	.
CCOc1ccccc1CNC(=O)c1ccc(-c2nc(CSc3ccc(C)cc3)c(C)o2)cc1	28%	4%	8%	51%	.	15%
Cc1cc(/C=C2\SC(=S)N(C)C2=O)c(C)n1-c1ccc(O)cc1	-32%	1.4µM*	9%	-3%	-5%	-11%
